Compound activity (PubChem BioAssay)
The list is not random: actives were taken first. Their share in the collection is about 4.2%.
esBAF inh: Bmi1 luciferase reporter increase in mESCs, primary screen, esBAF inhibitor project, mouse ES cells, Bmi1 luciferase knock-in, single point; 350,000 compounds, 2% hits; AID 602393, 2012; reporter increase, % at 12.5 µM; 24 h; 100% = twice the neutral-well signal; in the data active means activation above about 40%;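 further: a rise in the Bmi1 reporter signal indicates esBAF inhibition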
AHR activator: AHR activators, primary screen, cell-based, luminescence, luciferase reporter, human; 320,000 compounds, 2.5% hits; AHR-responsive luciferase reporter cells; Aryl hydrocarbon receptor (Homo sapiens), P35869; activation, % at 5 µM; AID 2796, 2010; in the data active means activation above about 47%
FXN GAA850 act: FXN promoter activators, primary screen, cell-based, luciferase luminescence, HEK293 lucGAA850; HEK293 lucGAA850 FXN promoter luciferase reporter, 24 h; percent of 10 µM SAHA response; activation, % at 6 µM; 360,000 compounds, 0.56% hits;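 active means activation above the average of all compounds screened plus 3 SD, cutoff fixed separately per campaign, cut at about 7.5% in these data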
MITF TRPM1 HTS: activators of MITF-driven TRPM1 promoter reporter, primary screen, cell-based, SK-MEL-5, luciferase, single point | SK-MEL-5 TRPM1-promoter luciferase, 24 h; % of positive control, neutral wells = 0 | 300,000 compounds, 0.75% hits | activation, % at 12.5 µM;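 active means mean activation of at least 80% with every replicate also reaching 80%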
Wnt act: Wnt/beta-catenin pathway activators, primary screen, cell-based, plate reader, single point | Wnt/beta-catenin reporter cell assay, activator | 300,000 compounds, 1.2% hits | activation, % at 9.35 µM; in the data active means activation above about 30%, passing the limit was not always enough
GAA30 FXN cntr: GAA30 FXN promoter activators, confirmation, counter-screen for GAA850 frataxin promoter activator project, cell-based, luminescence, HEK293, lucGAA30, triplicate | HEK293 lucGAA30 FXN promoter luciferase, 24 h; DMSO = 0%, 5 µM ipriflavone = 100% | 1,900 compounds, 66% hits | AID 588350, 2011 | shares compounds with FXN GAA850 act | activation, % at 6 µM;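 active means mean activation above the mean of solvent-only control wells plus 3 SD, cut at about 22% in these data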;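 further: counterscreen of GAA850 promoter hits where activity marks nonselective or luminescence artifacts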
GAA850 confirm: FXN GAA850 promoter activators in reporter cells, confirmation, cell-based, luminescence, HEK293 lucGAA850, triplicate | shares compounds with FXN GAA850 act | HEK293 lucGAA850 FXN promoter luciferase reporter, 24 h; 100% = activation by SAHA | activation, % at 6 µM | 1,900 compounds, 86% hits | AID 588351, 2011;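 active means mean activation above a set limit taken from the primary screen, cut at about 8% in these data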
Large screens that a line does not name were inactive (follow-up assays come after a bar, where shown); ! = not active in a repeat.

COc1ccc(OC(F)(F)F)cc1CC1(C)C(=O)Nc2ccc(S(=O)(=O)NC3CCCCC3)cc21 (stereo unspecified)	FXN GAA850 act 16.7 (no result: AHR activator, MITF TRPM1 HTS) | GAA30 FXN cntr inactive | GAA850 confirm 13.9
Cc1ccc(C)c(-c2csc(NC(=O)C3=COCCO3)n2)c1	none
COc1ccc(CNC(=O)C[C@H]2C[C@@H]3c4cc(NC(=O)CC5CC5)ccc4O[C@@H]3[C@@H](CO)O2)cc1	none (no result: AHR activator, FXN GAA850 act, MITF TRPM1 HTS, Wnt act)
CCOC(=O)c1c(CN2CCN(CCO)CC2)n(C)c2cc(Br)c(OC)cc12	FXN GAA850 act 8.2 (no result: Wnt act) | GAA30 FXN cntr 23 | GAA850 confirm 18
CCCCCn1c(CN2CCN(c3cccc(Cl)c3)CC2)nc2c1c(=O)[nH]c(=O)n2C	FXN GAA850 act 8.5 (no result: Wnt act) | GAA30 FXN cntr inactive | GAA850 confirm inactive
Oc1[nH]c(=S)sc1/C=C1\C(c2ccccc2)=Nc2ccccc21	none (no result: esBAF inh)
CCCCCn1c(=NC(=O)c2ccco2)c(C(=O)OCC)cc2c(=O)n3ccccc3nc21	FXN GAA850 act 8.0! | GAA30 FXN cntr inactive | GAA850 confirm 9.0
O=C(C[C@@H]1C[C@H]2c3cc(NC(=O)CC4CC4)ccc3O[C@H]2[C@H](CO)O1)NCCc1ccccc1	none (no result: AHR activator, FXN GAA850 act, MITF TRPM1 HTS, Wnt act)
Cc1cc(Cl)ccc1OCC(=O)N1CCCN(C(=O)COc2ccc(Cl)cc2C)CC1	FXN GAA850 act 9.4 (no result: esBAF inh) | GAA30 FXN cntr inactive | GAA850 confirm inactive
O=C(Cc1cccs1)N/N=C/C(Cl)=C/c1ccccc1	Wnt act inconclusive (no result: esBAF inh)
C[C@@H]1CN([C@H](C)CO)C(=O)Cc2cc(NC(=O)C3CCCCC3)ccc2O[C@H]1CN(C)C(=O)Nc1ccc(C(F)(F)F)cc1	none (no result: AHR activator, FXN GAA850 act, MITF TRPM1 HTS, Wnt act)
COC(=O)C[C@@H]1CC[C@@H]2[C@H](COc3ccc(NC(=O)c4ccc(OC)cc4)cc3C(=O)N2C)O1	none (no result: AHR activator, FXN GAA850 act, MITF TRPM1 HTS, Wnt act)
Cc1ccc2c(COC(=O)c3ccccc3Cl)cc(=O)oc2c1	esBAF inh 70.9, FXN GAA850 act 8.5, MITF TRPM1 HTS 180.8 | GAA30 FXN cntr 126.3 | GAA850 confirm 42.4
CC(C)CC#Cc1ccc2c(c1)O[C@@H](CN(C)S(C)(=O)=O)[C@H](C)CN([C@H](C)CO)S2(=O)=O	none (no result: AHR activator, FXN GAA850 act, MITF TRPM1 HTS, Wnt act)
CC[C@@]12C(=O)N(c3cccc(Br)c3)C(=O)N1[C@H](c1ccc(F)cc1)[C@@H]1C(=O)N(C3CCCCC3)C(=O)[C@@H]12	FXN GAA850 act 8.4 | GAA30 FXN cntr inactive | GAA850 confirm 12.1
O=C1[C@H]2[C@@H](c3ccc(Cl)cc3)N3C(=O)N(c4cccc(Cl)c4)C(=O)[C@@]3(Cc3ccccc3)[C@H]2C(=O)N1C1CCCCC1	FXN GAA850 act 8.2 | GAA30 FXN cntr inactive | GAA850 confirm inactive
C[C@@H]1CCCCO[C@H](CN(C)S(=O)(=O)c2ccc(Cl)cc2)[C@@H](C)CN([C@H](C)CO)C(=O)c2cc(NC(=O)CCC(F)(F)F)ccc2O1	none (no result: AHR activator, FXN GAA850 act, MITF TRPM1 HTS, Wnt act)
Cc1ccc(S(=O)(=O)N(C)C[C@@H]2OCCCC[C@H](C)Oc3ccc(NC(=O)NC4CCCCC4)cc3C(=O)N([C@H](C)CO)C[C@H]2C)cc1	none (no result: AHR activator, FXN GAA850 act, MITF TRPM1 HTS, Wnt act)
Nn1nnc2ccccc21	FXN GAA850 act 20 | GAA30 FXN cntr 46 | GAA850 confirm 16
Cc1ccc2c(c1)c1c3n2CCN(CC#N)C3CCC1 (stereo unspecified)	none
CN1C(=O)c2cc(NC(=O)C3CCOCC3)ccc2OC[C@@H]2O[C@@H](CC(=O)NC3CCCC3)CC[C@H]21	none (no result: AHR activator, FXN GAA850 act, MITF TRPM1 HTS, Wnt act)
O=C(NC(=S)Nc1cccnc1Cl)c1ccco1	FXN GAA850 act 7.8 | GAA30 FXN cntr 63.5 | GAA850 confirm 20.4
O=C(c1ccc2c(=O)n3c(nc2c1)CCCCC3)N1CCCCC1	none
O=C(O)Cn1c2ccccc2c2nc3ccccc3nc21	FXN GAA850 act 10.2 (no result: AHR activator, MITF TRPM1 HTS, Wnt act) | GAA30 FXN cntr 104.5 | GAA850 confirm 33.0
CN(C)C(CNC(=O)CSc1nc2sc3c(c2c(=O)n1C)CCCC3)c1ccccc1 (stereo unspecified)	FXN GAA850 act 7.9 | GAA30 FXN cntr inactive | GAA850 confirm 7.6
